# Most compounds without a hit are left out; they make up all but 1.6% or so of the library.
# KCNQ2 inh: inhibitors of rat KCNQ2 potassium channel; AID 2156; B-score at 10 µM; CHO-K1 KCNQ2, FluxOR thallium flux, 20 min; active compounds read low; hit rate 1.1% among 310,000;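 active = fluorescence ratio B-score at most minus 3 library SDs, with starting brightness B-score within 2 library SDs, cut at about -5.5 in these data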
# KCNQ2 enhance: enhances the rat KCNQ2 potassium channel; hit rate 0.54% among 310,000; O88943; CHO-K1 KCNQ2, FluxOR thallium flux fluorescence; active compounds read high; AID 2239; B-score at 10 µM;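 active = fluorescence ratio B-score at least 3 SD of library B-scores, with initial fluorescence B-score within 3 of them, cut at about 5.3 in these data; same plate scores as AID 2156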;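 also: B-score of peak minus minimum over baseline fluorescence ratio after K+ and Tl+ stimulus; positive B-score means potentiation of KCNQ2 with more thallium influx and brighter signal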
# Kir21 conf inh: confirmation of mouse Kir2.1 potassium channel inhibitors; hit rate 41% among 2,300; shares compounds with KCNQ2 enhance; Tl flux remaining, % of negative control (active compounds read low), % at 10 µM; Kir2.1-expressing cells, FluxOR thallium flux fluorescence; active compounds read low;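 active = Primary-screen hit whose thallium flux fell at least 3 control SD below untreated wells in both duplicates, with normal baseline fluorescence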;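 also: 0% = blank wells without stimulus and 100% = stimulated no-compound controls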
# HEK293 Tl flux: alters thallium flux in parental HEK293 cells, Kir2.1 counter-screen; hit rate 19% among 2,300; shares compounds with KCNQ2 enhance; FluxOR signal as % of negative control (100 = no effect), % at 10 µM; FluxOR thallium flux fluorescence; 0% = unstimulated blank wells;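 active = dye signal at least 3 control SD above or below untreated wells in both duplicates, raw fluorescence within 3, either direction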;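 also: percent is based on the flux ratio of peak minus minimum fluorescence over baseline F0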
# CHO-K1 ctr: parental CHO-K1 activity in KCNQ2 potentiator counter-screen; parental CHO-K1 cells, FluxOR thallium flux fluorescence; zero = vehicle mean+3SD, 100% = vehicle-minus-blank window; hit rate 43% among 1,200; shares compounds with KCNQ2 enhance; activity increase over 3SD of controls, % at 10 µM;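 active = signal rise of at least 3 SD above the untreated control mean, in both duplicate wells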;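 also: counter screen of KCNQ2 potentiator hits so any rise reflects channel-independent effects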
# KCNQ1 sel pot: tests whether KCNQ2 potentiators also act on human KCNQ1; hit rate 28% among 1,200; activation over 3SD threshold, % at 10 µM; AID 2283; shares compounds with KCNQ2 enhance; CHO KCNQ1 stable, FluxOR thallium flux fluorescence; beyond 3SD, as % of vehicle-control signal;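 active = fluorescence ratio rise of at least 3 SD of vehicle wells above their mean, in both replicate wells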;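 also: 0% = vehicle mean plus 3 SD and 100% = vehicle minus unstimulated blank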
# KCNQ2 pot conf: rat KCNQ2 channel potentiator confirmation | shares compounds with KCNQ2 enhance | CHO-KCNQ2 cells, FluxOR thallium flux fluorescence | potentiation, less the hit threshold, % at 10 µM | hit rate 68% among 1,200 | AID 2287;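 active = fluorescence ratio rising 3 SD or more over the vehicle control mean in both replicates, plus primary screen hit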;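 also: peak minus minimum thallium fluorescence divided by baseline after K/Tl stimulus; 0% = vehicle mean plus 3 SD and 100% = vehicle minus unstimulated blank difference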
# Kir21 spec: mouse Kir2.1 off-target activity of KCNQ2 potentiators; shares compounds with KCNQ2 enhance; HEK293 Kir2.1, FluxOR thallium flux fluorescence; activity over 3SD threshold, % at 10 µM; hit rate 2% among 1,200;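 active = fluorescence ratio rise of at least 3 SD above the vehicle-control mean, seen in both replicates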;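 also: 0% = vehicle mean plus 3 SD and 100% = vehicle minus no-stimulus blank window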
# KCNQ2 W236L pot: KCNQ2 potentiators acting on retigabine-insensitive rat KCNQ2 W236L mutant; shares compounds with KCNQ2 enhance; CHO KCNQ2-W236L, automated patch clamp current; current increase over 3SD of negative controls (%), active compounds read high, % at 25 µM; hit rate 10% among 940;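 active = current increase at least 3 SD of the untreated controls above them in both duplicate recordings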
# Target sequence (O88943 whole entry W236L, looked up): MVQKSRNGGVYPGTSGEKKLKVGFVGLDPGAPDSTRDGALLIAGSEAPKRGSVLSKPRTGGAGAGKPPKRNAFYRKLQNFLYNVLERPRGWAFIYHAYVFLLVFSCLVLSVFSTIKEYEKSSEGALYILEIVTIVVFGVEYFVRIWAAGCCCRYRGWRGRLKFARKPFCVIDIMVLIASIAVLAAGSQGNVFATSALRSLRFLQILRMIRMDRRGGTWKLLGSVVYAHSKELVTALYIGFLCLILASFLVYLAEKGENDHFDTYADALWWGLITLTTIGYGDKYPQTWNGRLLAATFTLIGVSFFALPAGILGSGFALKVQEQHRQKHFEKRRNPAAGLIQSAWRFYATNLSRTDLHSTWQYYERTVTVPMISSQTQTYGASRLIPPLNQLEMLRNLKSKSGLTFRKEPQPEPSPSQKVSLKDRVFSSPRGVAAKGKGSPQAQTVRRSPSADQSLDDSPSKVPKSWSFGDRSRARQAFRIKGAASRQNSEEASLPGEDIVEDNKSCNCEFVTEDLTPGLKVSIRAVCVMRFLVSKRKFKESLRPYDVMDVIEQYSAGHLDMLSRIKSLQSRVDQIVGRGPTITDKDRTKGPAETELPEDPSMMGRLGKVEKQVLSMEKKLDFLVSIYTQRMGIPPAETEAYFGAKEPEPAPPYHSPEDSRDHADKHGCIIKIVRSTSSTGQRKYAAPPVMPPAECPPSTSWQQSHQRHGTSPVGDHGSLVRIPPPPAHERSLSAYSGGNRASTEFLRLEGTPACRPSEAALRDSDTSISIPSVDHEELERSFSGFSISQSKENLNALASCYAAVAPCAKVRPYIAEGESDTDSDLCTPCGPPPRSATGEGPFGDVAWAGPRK
# * marks the source's active call; other numbers are inactive results; i = inactive; / = no result given.
SMILES,KCNQ2 inh,KCNQ2 enhance,Kir21 conf inh,HEK293 Tl flux,others
O=C1N=C(N2CCOCC2)S/C1=C/c1cccs1,i,1.4,/,/,
COc1ccc(Cn2c(-c3ccco3)nc3oc4cc(OC)ccc4c(=O)c3c2=O)cc1,i,/,/,/,
O=S(=O)(c1ccc(N2CCC(c3ccc(Cl)cc3)=N2)cc1)N(CCO)CCO,i,1.8,/,/,
CCOC(=O)C1CCCN(C(=O)Cn2nc(C)n3c(cc4c(OC)cccc43)c2=O)C1 (centres undefined),i,0.99,/,/,
C/C(=C\C(=O)c1ccc(C)cc1)NCc1ccc(F)cc1,i,/,/,/,
CC(NC(=O)c1ccc(Br)cc1)c1ccc2c(c1)CCCC2 (centres undefined),i,7.6*,i,i,CHO-K1 ctr=43*;KCNQ1 sel pot=-2;KCNQ2 pot conf=40*;Kir21 spec=-29;KCNQ2 W236L pot=i
CCCN1CCC(NC23CC4CC(CC(C4)C2)C3)CC1,i,0.34,54%*,i,
Cc1ccc(S(=O)(=O)C2(C(=O)N3CCN(c4ccccc4F)CC3)CC2)cc1,i,/,/,/,
COc1cc(C)c(C(=O)Oc2cc(C)c(C(=O)O)c(O)c2)c(O)c1,i,7*,i,i,CHO-K1 ctr=45*;KCNQ1 sel pot=-11;KCNQ2 pot conf=14*;Kir21 spec=-22;KCNQ2 W236L pot=21%*
O=C(CO/N=C/c1ccccc1OC(F)F)NC1CCCCC1,i,/,/,/,
COc1ccc(CN2CCC(C(=O)c3ccc(Cl)cc3)CC2)cc1,i,0.34,20%*,i,
Cc1cc(C)c(C)c(OCCCCN(C)Cc2ccccc2)c1,i,/,26%*,i,
Cc1ccc2c(c1)c(C)c(C)n2CC(O)Cn1nc(C)cc1C (centres undefined),i,1.1,/,/,
COc1ccc(CCNc2nnc(C)c(=O)[nH]2)cc1OC,i,0.28,/,/,
COc1ccc(C(C)NCCC(c2ccc(OC(C)C)cc2)c2ccccc2OC)cc1 (centres undefined),-6.6*,-6.6,56%*,i,
CCCCCCNC(=O)Nc1ccccc1,i,5.9*,i,i,CHO-K1 ctr=-8;KCNQ1 sel pot=-11;KCNQ2 pot conf=3.7*;Kir21 spec=-24;KCNQ2 W236L pot=i
CCCCOC(=O)c1[nH]c2c(c1C)C(=O)CC(c1cc(OC)c(OC)c(OC)c1)C2 (centres undefined),i,/,/,/,
O=C(Nc1ccc(N2CCOCC2)cc1N1CCOCC1)c1ncoc1-c1cccc(F)c1,i,/,/,/,
O=C(COC(=O)Cc1ccc(Cl)cc1)Nc1ccc(OC(F)F)cc1,i,/,/,/,
Oc1ccccc1C1=NCCNC(C(F)(F)F)=C1,i,/,/,/,
Cn1c(=O)oc2cc(S(=O)(=O)N3CCN(C(=O)c4ccco4)CC3)ccc21,i,/,/,/,
Cc1ccnc(SCc2cc(=O)c(OC(=O)c3cccs3)co2)n1,i,/,/,/,
COc1cccc(C(C)NC(=S)NCc2ccc(F)cc2)c1 (centres undefined),i,3.2,48%*,i,
COc1ccc(Cc2noc(CN3CCCC(OCc4ccccn4)C3)n2)cc1OC (centres undefined),i,/,/,/,
O=C(NCc1ccncc1)C(=O)Nc1nc(C23CC4CC(CC(C4)C2)C3)cs1,i,0.15,/,/,
SMILES,KCNQ2 inh,KCNQ2 enhance,Kir21 conf inh,HEK293 Tl flux,others
Cc1cccc(C)c1NC(=O)c1nc(S(=O)(=O)Cc2ccccc2)ncc1Cl,i,/,/,/,
Cc1cc(NC(=O)c2ocnc2C)no1,i,/,/,/,
Cc1cc(C)nc(SCC(=O)Nc2nc(-c3ccccc3)c(-c3ccccc3)o2)n1,i,0.07,/,/,
CSc1ccc(S(=O)(=O)N2CCC(C(=O)Nc3ccccc3C(F)(F)F)CC2)cc1,i,0.19,/,/,
COc1ccc(N2CC(C(=O)Nc3ccc([N+](=O)[O-])cc3Br)CC2=O)cc1 (centres undefined),i,/,/,/,
CC(C)(C)NC(=O)C12CC3CC(CC(Cl)(C3)C1)C2,i,2.4,/,/,
CCCn1nc([N+](=O)[O-])c(C(C#N)c2nc3ccccc3o2)c(Cl)c1=O (centres undefined),i,/,/,/,
CCN(Cc1ccccc1)C(=O)CSc1ncn[nH]1,i,0.03,/,/,
COC(=O)C1=C(C)N(Cc2ccccc2)C(=NCc2ccc(OC)cc2)N[C@H]1c1cccc(F)c1,i,/,26%*,i,
CCCOC1CCCN(C(=O)c2cc(Cl)c(Cl)cc2C(=O)O)C1 (centres undefined),i,8.6*,i,i,CHO-K1 ctr=-11;KCNQ1 sel pot=-18;KCNQ2 pot conf=-8;Kir21 spec=-34
O=C(Nc1ncccn1)c1cc([N+](=O)[O-])cc([N+](=O)[O-])c1,i,0.84,/,/,
O=[N+]([O-])c1cccc(CSc2nc3ccccc3[nH]2)c1,i,1.2,/,/,
Cc1ccc(-c2csc(=S)[nH]2)cc1,i,22*,i,538%*,CHO-K1 ctr=-23;KCNQ1 sel pot=23*;KCNQ2 pot conf=84*;Kir21 spec=11*;KCNQ2 W236L pot=i
Cn1cc(SCC(=O)N2CCCc3ccccc32)c2ccccc21,i,/,52%*,i,
CCCN1CCc2[nH]c(=S)[nH]c(=O)c2C1,i,0.37,/,/,
CC(=O)N1CCC(N(CCN2CCOCC2)C(=S)Nc2cccc(C)c2C)CC1,i,0.3,/,/,
CCCCc1nc(SCCOC)c2c(=O)n(C)c(=O)n(C)c2n1,i,2,/,/,
COc1ccc(S(=O)(=O)N(c2onc(C)c2Cl)S(=O)(=O)c2ccc(OC)c(OC)c2)cc1OC,i,/,/,/,
CCc1cc2c(CN3CCN(Cc4ccccc4)CC3)cc(=O)oc2cc1O,i,0.07,74%*,i,
CCOc1ccc(NC(=O)C2CC3CCC2C3)cc1 (centres undefined),i,0.07,/,/,
O=[N+]([O-])c1ccc(O)c2ncccc12,i,8.7*,i,i,CHO-K1 ctr=36*;KCNQ1 sel pot=-5;KCNQ2 pot conf=34*;Kir21 spec=-26;KCNQ2 W236L pot=i
CCn1c(-c2cc(-c3cc(OC)ccc3OC)nc3ccccc23)n[nH]c1=S,i,/,/,/,
CCCN(CC1CC1)C(=O)CCc1nnc(C(OC)c2ccccc2)o1 (centres undefined),i,/,/,/,
